# Hsp90 Hop PPI: changes Hsp90-Hop TPR2A binding signal, up or down; Potency, µM (top dose mostly 57 µM), for inactives: at the top dose activity change, negative = inhibition; AID 595; AlphaScreen TPR2A-His6 binding biotin-Hsp90 C-terminal peptide; 71,000 compounds, 0.44% hits; active = well fitted curve in either direction with a large enough effect; inconclusive = small, poorly fitted or top-dose-only effect, or another doubt; note: % is set by controls: 0 for no effect and ±100 for the full control effect
# IkB signaling: inhibitors of IkB signaling in ABC-DLBCL cells; ABC-DLBCL IkBa-CBG/CBR dual luciferase ratio, 4 h; response scale: scaled: untreated 0%, proteasome inhibitor 100%; Potency, µM (highest dose often 57.1 µM), without a hit: top-dose IkBa stabilization activation; AID 445; 110,000 compounds, 0.04% hits; active = well fitted curve in the direction sought with a large enough effect in the signal ratio, not every such curve was filed as active; inconclusive = small, poorly fitted or top-dose-only effect, or a change in a side signal; the % refers to the signal ratio;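 note: the direction sought is a rising ratio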
#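 In this assay, an IκBα–CBG68 fusion accumulates when IKK-driven degradation is blocked; native CBR normalizes for cell number. OCI-Ly3 cells were treated 4 h with compound and doxycycline, then green and red light read after Chroma-Glo addition.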
# CRE Fsk mod: modulators of forskolin-stimulated CRE signaling in CHO cells; CHO CRE-bla reporter (cAMP response element driving beta-lactamase), forskolin EC10, beta-lactamase ratio; Potency, µM (top dose mostly 38.2 µM), for inactives: at the highest dose activity change, negative = inhibition, usual class: activators; 71,000 compounds, 2.5% hits; active = well fitted activation curve with a large enough effect in the signal ratio, with a control signal flat, not every such curve was filed as active; inconclusive = small, poorly fitted or top-dose-only effect, or effect the other way, or a change in a side signal; the % refers to the signal ratio; note: % of control where 0% means no effect
#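 Modulation of forskolin signalling: compounds in titration series added with EC10 NKH 477 to CHO cells carrying a CRE-driven beta-lactamase reporter, 3 h, 37C. CCF4 FRET ratio (460/530 nm, ex 405 nm) gives %activity and AC50.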
# Tau fil binding: tau filament binding | 71,000 compounds, 2% hits | recombinant tau filaments, thioflavin S fluorescence, 15 h; filaments grown with octadecylsulfate alongside compound | Potency, µM (doses to about 57.1 µM), for inactives: top-dose activity change, negative = inhibition | AID 596;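 note: % is set by controls: 0 for no effect and ±100 for the full control effect; actives lower thioflavin S fluorescence by blocking filaments or displacing dye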
#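 Read-out: ThS fluorescence, 450 nm excitation/510 nm emission; lower signal marks blocked filament formation or displaced dye. Tau at 1 uM with 30 uM ODS, 10 uM ThS, 5 mM DTT, 100 mM NaCl, 10 mM HEPES pH 7.4; 15 h, 37 C.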
# ALOX15 inhib: blocks human 15-lipoxygenase activity | P16050 | purified 15hLO-1, xylenol orange hydroperoxide absorbance | Potency, µM (doses to about 57.1 µM), for the others: at the highest dose activity change, negative = inhibition, actives largely listed as inhibitors | 74,000 compounds, 1.4% hits; note: % is set by controls: 0 for no effect and ±100 for the full control effect; nearly all actives have a fitted effect of over 55% in size
# Target sequence (P16050 whole entry, looked up): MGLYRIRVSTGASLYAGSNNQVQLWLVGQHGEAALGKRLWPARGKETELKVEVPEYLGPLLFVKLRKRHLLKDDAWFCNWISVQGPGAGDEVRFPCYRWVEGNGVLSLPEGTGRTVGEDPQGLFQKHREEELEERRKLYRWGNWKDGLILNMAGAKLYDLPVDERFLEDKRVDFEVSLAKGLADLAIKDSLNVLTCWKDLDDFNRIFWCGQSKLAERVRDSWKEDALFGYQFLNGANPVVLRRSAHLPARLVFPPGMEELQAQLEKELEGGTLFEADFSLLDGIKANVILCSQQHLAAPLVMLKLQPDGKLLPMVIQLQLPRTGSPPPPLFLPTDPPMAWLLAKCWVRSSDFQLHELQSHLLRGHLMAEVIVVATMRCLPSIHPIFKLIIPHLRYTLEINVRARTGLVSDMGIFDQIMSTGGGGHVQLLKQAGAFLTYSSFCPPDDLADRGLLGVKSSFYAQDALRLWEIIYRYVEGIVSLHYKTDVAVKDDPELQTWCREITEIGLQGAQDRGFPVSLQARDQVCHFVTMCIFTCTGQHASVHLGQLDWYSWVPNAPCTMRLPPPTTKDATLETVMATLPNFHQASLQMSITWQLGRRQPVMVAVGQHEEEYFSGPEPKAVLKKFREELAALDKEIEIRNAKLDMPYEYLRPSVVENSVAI
#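 Purified human 15hLO-1 (40 nM final) in 25 mM Hepes pH 7.5, 0.01% Triton X-100 was preincubated with compound 15 min at room temperature, then reacted 6 min with 50 uM arachidonic acid; hydroperoxide detected by Fe-XO, 573/405 nm absorbance ratio.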
# * = called active by the depositor; i = inactive; ? = inconclusive; . = no result given; [ ] = remark or other dose. Sampled rows, rich in hits. Any-hit rate of the full collection: about 3.6%. Unless noted, calls come from the whole dose curve; as a rule, active = well fitted curve in the direction sought with a large enough effect; inconclusive = small, poorly fitted or top-dose-only effect, or another doubt; inactive = no such curve, though single readings can be large; an effect the other way counts as inactive or inconclusive. Potency is the fitted concentration of half-maximal effect.
SMILES,Hsp90 Hop PPI,IkB signaling,CRE Fsk mod,Tau fil binding,ALOX15 inhib
COC(=O)c1cnn2c3c(c(C)nc12)CCCC3,-2%,1%,?,6%,8%
CC(=O)N1CCc2cc(Br)cc(S(=O)(=O)N3CCC(C(=O)Nc4cccc(C)c4C)CC3)c21,.,2%,.,.,.
C=CCSc1nnc2c(n1)OC(c1cccnc1)Nc1ccccc1-2 (stereo unspecified),-2%,12%,26%,-5%,?
CCOC(=O)c1ccc(NC2=CC(c3ccc(O)c(OCC)c3)N(c3ccc(C(=O)OCC)cc3)C2=O)cc1 (stereo unspecified),.,-1%,.,.,.
C(=N\n1cnnc1)/c1ccc2c(c1)OCO2,3%,-1%,2%,7%,2%
CC(C)C1=CC2=CC[C@H]3[C@@](C)(CCC[C@]3(C)C(=O)O)[C@@H]2CC1,-1%,1%[11.4 µM],5%,?,.
COC(=O)c1ccc(CSc2nc(C)nc3c2c(=O)n(C)c(=O)n3C)o1,2%,2%,2µM*,39%,7%
Clc1ccccc1-c1nc(Nc2ccncc2)c2ccccc2n1,1%,-4%[11.4 µM],?,6%,3%
COc1ccc(NC(=O)c2cc(=O)c3cc(C)cc(C)c3o2)cc1,.,-2%,.,.,.
CCNc1ncc2nc(-c3cccs3)c(=O)n(CCC#N)c2n1,0%,-4%[11.4 µM],?,i,-26%
CCOC(=O)c1cnc(C(C)(C)C)[nH]c1=O,-3%,3%,1%,-1%,14%
N#CC(c1nc2ccccc2nc1N1CCCC1)S(=O)(=O)c1cccs1 (stereo unspecified),-16%,4%,?,195%,10µM*
COc1ccc2nc(NC(=O)C3CCN(S(=O)(=O)c4cccc5nsnc45)CC3)sc2c1,-18%,?,?,13µM*,-15%
COC(=O)c1cc(NC(=O)c2cc3sccc3n2Cc2ccc(Cl)cc2)cc(C(=O)OC)c1,.,1%,.,.,.
COc1ccc2[nH]cc(CCNc3cc(-c4cccnc4)ncn3)c2c1,-16%,0%[11.4 µM],?,-18%,20µM*
CCOc1ccc(C2c3[nH]c4ccccc4c3CCN2C(=O)Cc2cccc(OCC)c2OCC)cc1 (stereo unspecified),.,2%,.,.,.
CCCCCCNC(=O)c1c[nH]c2ccc(S(=O)(=O)N(C)c3ccc(C(C)C)cc3)cc2c1=O,.,1%,.,.,.
Cc1ccc(C)c(Cn2c(=O)n(-c3ccccc3)c(=O)c3c4c(sc32)CCCC4)c1,.,2%,.,.,.
COc1cccc(Cn2ccn(-c3ccc(F)cc3)c(=O)c2=O)c1,.,0%,.,.,.
COc1ccc(-c2[nH]ncc2C(=O)NCc2ccccc2C)cc1,.,-1%,.,.,.
COc1ncc2nc(-c3ccccc3)c(=O)n(CCc3ccccc3)c2n1,-2%,0%[11.4 µM],13µM*,-10%,-7%
CC(=O)NC1CC(=O)N(c2ccc3c(c2)OCCO3)C1 (stereo unspecified),.,-2%,.,.,.
Cc1cc(NC(=O)CSc2nc3ccccc3c(=O)n2C2CCCC2)no1,3%,1%,13µM*,108%,5%
O=c1[nH]c(=O)n(C2CCCCCC2)c(O)c1C=NCc1ccc(F)cc1,-4%,?,13µM*,-22%,-18%
Cc1ccc(NC(=O)N2CCN3CCCCC3C2)cc1F (stereo unspecified),.,1%,.,.,.
SMILES,Hsp90 Hop PPI,IkB signaling,CRE Fsk mod,Tau fil binding,ALOX15 inhib
CCNc1ncc2nc(-c3ccccc3)c(=O)n(CCc3ccccc3)c2n1,1%,-3%[11.4 µM],?,12%,4%
CC(C)c1ccc2oc(-c3cc(N)ccc3O)nc2c1,-18%[11 µM],?,?,3.2µM*,?
Nc1c(C(=O)NCC2CCCO2)c2nc3ccccc3nc2n1-c1ccccc1 (stereo unspecified),?,?,13µM*,12%,-2%
O=C(O)C1C2CCC(O2)C1C(=O)Nc1cccc(F)c1 (stereo unspecified),-4%,3%,10µM*,10%,15%
CC1=NN(C(=O)c2ccncc2)C(=O)[C@@H]1N=Nc1ccc2ccccc2c1,-19%[11 µM],18%[11.4 µM],-2%[7.6 µM],1.6µM*,0%[11.4 µM]
COc1cccc(Nc2ncc3nc(-c4cc(F)cc(F)c4)c(=O)n(CCC#N)c3n2)c1,-8%,-2%[11.4 µM],?,0.79µM*,0%
CN(Cc1ccco1)c1ccnc(-c2cccc(C#N)c2)n1,1%,-1%[11.4 µM],?,20%,-12%
COc1ccc2c(c1)c1c(c(=O)n(-c3ccc(F)c(Cl)c3)c(=O)n1Cc1ccccc1C)n2C,.,-1%,.,.,.
Cc1nn(-c2ccccc2)c2c1C(c1cccnc1)N1C=C(S(=O)(=O)N3CCCCC3)C=CC1=N2 (stereo unspecified),?,4%,?,16µM*,-28%
CN(C)c1ncnc2ccc(-c3ccccc3C#N)cc12,?,-1%[11.4 µM],2µM*,-14%,-1%
COc1ccc(CCNc2ncnc3c2nnn3C)cc1,.,2%,.,.,.
C=C(C)CC1Nc2ccccc2NC1CC(=C)C (stereo unspecified),?,1%,?,216%,20µM*
CCOC(=O)c1sc2ncn(CC(=O)Nc3ccc(OC)c(Cl)c3)c(=O)c2c1C,.,0%,.,.,.
Nc1cc(Cl)c(N)cc1Cl,-3%,5%,-3%,25µM*,9%
CCc1nc(SCCO)c2oc3ccccc3c2n1,-1%,-4%,4µM*,6%,3%
O=c1c(-c2cccs2)nc2cnc(Oc3ccccc3)nc2n1Cc1cccs1,?,-1%[11.4 µM],?,-8%,-3%
COc1ccc(-c2noc(CCCOc3ccccc3)n2)cc1OC,?,1%,?,2%,-1%
Cc1ccc(-c2cc3c(nn2)-c2ccccc2C3=O)cc1,-30%[11 µM],?,8%[7.6 µM],1µM*,0%[11.4 µM]
Cc1ccc2c(CSc3nc4ccccc4c(=O)n3CCCO)cc(=O)oc2c1,-7%,0%,2µM*,1%,-13%
COc1cc2nc3c(c([Si](C)(C)C(C)(C)C)c2cc1OC)Cn1c-3cccc1=O,4%,.,16µM*,-15%,.
COc1ccccc1CN(Cc1ccco1)c1cnc(S(C)(=O)=O)nc1C(=O)Nc1ccccc1Cl,.,0%,.,.,.
O=C1c2ccccc2C(=O)c2c1ccc(O)c2O,.,.,.,.,10µM*
CCOCCc1nn2c(=O)cc(COC(=O)C(CC)c3ccccc3)nc2s1 (stereo unspecified),.,-1%,.,.,.
O=c1c(-c2cccc(F)c2)nc2cncnc2n1Cc1ccc(F)cc1,-16%,3%[11.4 µM],?,-21%,-6%
O=C(O)c1cnc2ccccc2n1,-4%,2%,-4%,-3%,20µM*
Cc1cc2c(C)nc(-c3ccccc3)nc2o1,-4%,0%,0.4µM*,-4%,-1%

# Compound activity deposited in PubChem BioAssay by National Center for Advancing Translational Sciences (NCATS).
